Measured values as given in PubChem BioAssay (Tox21).
Results filed as inconclusive are left out. Entries that show only a call come without a potency. Unmarked numbers belong to inactive results. The source made the active and inactive calls. Calls follow the shape of the dose curve; as a rule, active = well fitted cell-killing curve with a large enough effect in the repeat runs; inconclusive = weak or mixed curves, or effect the other way; inactive = flat fitted curve, though single readings scatter.
Potency is read from the fitted curve at half-maximal effect.

Assay: qHTS RealTime-Glo MT Cell Viability Assay in HEK293 cells - 0 hour (AID 1224880); also: nearly all actives have a fitted effect of over 45% in size; as to activity change, negative = cytotoxicity: top concentration of the series differs between compounds
Settings: RealTime-Glo luminescence; series mostly up to 76.8 µM
Description: U.S. Tox21 Program National Center for Advancing Translational Sciences [NCATS] NIH Chemical Genomics Center [NCGC] U.S. Environmental Protection Agency [EPA] National Institutes of Environmental Health Sciences [NIEHS] National Toxicology Program [NTP] U.S. Food and Drug Administration [FDA] Tox21 Assay Overview: Measure of cell viability is critical in the cell-base assay. Analysis of cell viability is necessary for the characterization of cell responses to cytotoxic drugs and environmental stress. A RealTime-Glo MT Cell Viability Assay to monitor cell viability in real time of continues cell culture during 40 hours of compound treatment was used to screen Tox21 10K library compounds in Hek293 cells. The RealTime-Glo MT Cell Viability Assay is a nonlytic, homogeneous, bioluminescent method to measure cell viability in real time using a simple, plate-based method. The assay involves adding NanoLuc luciferase and a cell-permeant prosubstrate to cells in culture. Viable cells reduce the proprietary prosubstrate to generate a substrate for NanoLuc luciferase. This substrate diffuses from cells into the surrounding culture medium, where it is rapidly used by the NanoLuc Enzyme to produce a luminescent signal. The signal correlates with the number of viable cells, making the assay well suited for cytotoxicity studies.
Tox21 Assay Protocol Summary: The mixture of Hek293 cell suspension and reagents were dispensed at 600cells/6 ul/well in 1536-well tissue culture treated black solid bottom plates using a Multidrop dispenser. After the assay plates were incubated at a 37 C/5% CO2 incubator for 5 hours, 23 nL of compounds dissolved in DMSO, positive and negative controls was transferred to the assay plate by a pintool work station. The plates were incubated at 37 C for 40 hours. The luminescence intensity were measured at 0h, 8h, 16h, 24h, 32h and 40h time points using ViewLux plate reader during compound treatment.
In the case of `CC(=O)Nc1ccccc1O`, the Potency was “inactive”. For `COC(=O)c1cc(Cl)ccc1[N+](=O)[O-]`, the Potency was “inactive”. With `Cc1ccc(Cl)c(OCC(O)CNC(C)(C)C)c1` (stereo not given) the Potency was “inactive”. In the case of `c1ccc(-c2ccc(-c3ccccc3)cc2)cc1`, the activity change, negative = cytotoxicity was 1.15% [at 15.8 µM]. For `O=C(NC1CCN(CCc2c[nH]c3ccccc23)CC1)c1ccccc1`, the Potency was “inactive”. In the case of `CC(C)(C(=O)O)c1ccc(C(O)CCCN2CCC(C(O)(c3ccccc3)c3ccccc3)CC2)cc1` (stereo not given), the Potency was “inactive”. For `Cc1cccc(C)c1NC(=O)CN1CCCC1`, the Potency was “inactive”. With `CCC(CC)C(=O)O` the Potency was “inactive”. In the case of `C=CC(O)CCCCC` (stereo not given), the Potency was “inactive”. For `C[C@H](CN1CCCC1)C(=O)c1ccc(C(F)(F)F)cc1`, the Potency was “inactive”. For `CCCOC(C)=O`, the Potency was “inactive”. For `O=C(OC1C[C@H]2CC[C@@H](C1)[N+]21CCCC1)C(O)(c1ccccc1)c1ccccc1` (stereo not given in full), the Potency was “inactive”. In the case of `Cc1ccc(NC=O)c(C)c1`, the Potency was “inactive”. With `CCCCCCCCCCCCCCCCC(=O)O` the Potency was “inactive”. For `C=CCCC`, the Potency was “inactive”. For `Cc1ccc(S(=O)(=O)NC(=O)NC2CCCC2)cc1`, the Potency was “inactive”. With `CCCCCCCCCCCCSCCOCCO` the Potency was “inactive”. With `O=[N+]([O-])c1ccccc1CCO` the Potency was “inactive”. For `CCCC1CCCC(=O)O1` (stereo not given), the Potency was “inactive”. With `CCC(C)CCCC(C)(C)O` (stereo not given) the Potency was “inactive”. With `Nc1ccc(F)cc1F` the Potency was “inactive”. With `O=[N+]([O-])c1cccc(I)c1` the Potency was “inactive”. With `Cc1ccccc1CCO` the Potency was “inactive”. For `CC(C)(C)N`, the Potency was “inactive”. In the case of `CC(=O)OCC(=O)[C@@]1(O)CC[C@H]2[C@@H]3CCC4=CC(=O)C=C[C@]4(C)[C@@]3(F)[C@@H](O)C[C@@]21C`, the Potency was 7.56 µM (active). With `O=C(O)CNc1ccccc1` the Potency was “inactive”. For `COC(=O)/C=C/C(C)=C\C=C\C(C)=C\C=C\C=C(C)\C=C\C=C(C)\C=C\C(=O)O`, the Potency was “inactive”. For `CCOCCn1c(N2CCCN(C)CC2)nc2ccccc21`, the Potency was “inactive”. With `Cc1cc(N)n(-c2ccccc2)n1` the Potency was “inactive”. In the case of `O=C1c2ccccc2C(=O)c2c1ccc(O)c2O`, the Potency was “inactive”. In the case of `C=C[Si](OCC)(OCC)OCC`, the Potency was “inactive”. With `O=C(O)c1ccccc1[N+](=O)[O-]` the Potency was “inactive”. In the case of `CC1(C)CC(O)CC(C)(C)N1[O]`, the Potency was “inactive”. For `CC/C=C/CCO`, the Potency was “inactive”. For `Cc1cc(C)n(CO)n1`, the Potency was “inactive”. With `OCCCO` the Potency was “inactive”. With `CC1=C(C)C(=O)C(CCCCC#CCCCC#CCO)=C(C)C1=O` the Potency was “inactive”. In the case of `S=c1[nH][nH]c(=S)s1`, the Potency was “inactive”. With `C[C@@H](O)[C@H]1C(=O)N2C(C(=O)O)=C(S[C@@H]3CN[C@H](CNS(N)(=O)=O)C3)[C@H](C)[C@H]12` the Potency was “inactive”. With `O=C1CCCN1CCO` the Potency was “inactive”.
